{
  "source": "PubChem BioAssay AID2293",
  "about": "(National Center for Advancing Translational Sciences (NCATS), 2010)",
  "note": "Calls of active or inactive are those of the source. No rule for the calls is given here.",
  "data": [
    {"biological_target": "Lysosomal alpha-glucosidase (Homo sapiens) (UniProt P10253)", "assay": "Direct Measure of the Activation of Acid alpha-Glucosidase Catalytic Rate", "settings": "purified enzyme, 4MU-alpha-Glc conversion, LC-MS; at 37.5 µM; stronger effect = higher value", "text": "(§1) NIH Chemical Genomics Center [NCGC] NIH Molecular Libraries Probe Production centers Network [MLPCN] MLPCN Grant: 1R03MH084841-01 Assay Submitter (PI): Wei Zheng NCGC Assay Overview: Alpha-glucosidase is responsible for hydrolysis of terminal, non-reducing 1,4-linked alpha-D-glucose residues with release of alpha-D-glucose. It is a lysosomal hydrolase that is required for the degradation of a small percentage (1-3%) of cellular glycogen in human. Deficiency of this enzyme results in glycogen-storage disease type II (GSDII), also referred to as Pompe disease, an autosomal recessive disorder. Structurally normal glycogen is accumulated in lysosomes and cytoplasm in affected patients, primarily in muscle tissues. Excessive glycogen storage within lysosomes may interrupt normal functioning of other organelles and leads to cellular injury. In turn, this leads to enlargement and dysfunction of the entire organ involved (eg, cardiomyopathy and muscle weakness). It has reported that the improper folding and trafficking of alpha-glucosidase resulting from the genetic mutations may account for a significant number of Pompe patients. […]\n(§2) The catalysis rate of the 4MU-alpha-Gluc substrate by acid alpha-glucosidase was measured using LC-MS. […] (5) Add 50 ul stop solution (1M NaOH and 1M Glycine mixture, pH 10) (6) Run LC-MS and integrate peaks to quantitate amount of product", "values": [
      {"smiles": "CCCN1CNc2c(c(=O)[nH]c(=S)n2CCc2ccc(OC)c(OC)c2)C1", "substrate conversion": "28% (active)"}
    ]},
    {"biological_target": "Lysosomal alpha-glucosidase (Homo sapiens) (UniProt P10253)", "assay": "Direct Measure of the Activation of Acid alpha-Glucosidase Catalytic Rate", "settings": "purified enzyme, 4MU-alpha-Glc conversion, LC-MS; conversion; at 5 µM; stronger effect = higher value", "text": "as §1, §2", "units": {"substrate conversion": "%"}, "values": [
      {"smiles": "CCCN1CNc2c(c(=O)[nH]c(=S)n2CCc2ccc(OC)c(OC)c2)C1", "substrate conversion": 20}
    ]}
  ]
}
